A selection: hits, their analogues and other compounds. The true share with any hit is near 3.5%.
GPR151 activ: activators of human GPR151, primary screen, cell-based, PathHunter beta-arrestin, luminescence; PathHunter beta-arrestin GPR151 cells; activation, % at 11.2 µM; 650,000 compounds, 1% hits; in the data active = activation above about 4.9%;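 also: 0% = median of compound wells and 100% = cells with positive control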
MITF inh: MITF inhibitors, primary screen, biochemical, AlphaScreen, human. AlphaScreen MITF homodimerization, bead proximity signal. AID 1259374, 2018. 650,000 compounds, 0.91% hits. inhibition, % at 2.6 µM; in the data active = inhibition above about 50%;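 also: 0% = vehicle wells with protein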
Target sequence (O75030 whole entry, looked up): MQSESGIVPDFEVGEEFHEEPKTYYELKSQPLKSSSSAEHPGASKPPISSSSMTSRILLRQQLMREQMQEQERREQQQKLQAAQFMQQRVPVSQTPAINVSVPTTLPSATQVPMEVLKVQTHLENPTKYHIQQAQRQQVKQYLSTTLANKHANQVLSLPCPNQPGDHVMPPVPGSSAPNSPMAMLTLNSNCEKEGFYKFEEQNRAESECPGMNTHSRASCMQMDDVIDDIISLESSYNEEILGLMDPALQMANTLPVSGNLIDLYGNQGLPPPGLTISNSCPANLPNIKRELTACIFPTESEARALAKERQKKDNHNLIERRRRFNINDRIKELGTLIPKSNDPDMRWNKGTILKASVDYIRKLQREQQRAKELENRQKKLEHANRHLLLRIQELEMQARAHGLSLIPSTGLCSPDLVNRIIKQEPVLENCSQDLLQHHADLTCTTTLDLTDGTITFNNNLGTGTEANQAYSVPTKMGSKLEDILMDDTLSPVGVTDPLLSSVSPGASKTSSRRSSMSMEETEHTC
FBW7 activator: FBW7 E3 ligase activators, primary screen, biochemical, AlphaScreen, human | F-box/WD repeat-containing protein 7 (Homo sapiens), Q969H0 | AlphaScreen FBW7–phospho-cyclin E peptide binding, activator screen | normalized activity (activation), % at 26.1 µM | 650,000 compounds, 0.13% hits | AID 1259310, 2017; in the data active = normalized activity above about 1.9%;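 also: purified mutant Fbw7 with reduced substrate affinity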
TEAD-YAP inh: TEAD-YAP interaction inhibition, primary screen, TEAD-YAP interaction inhibitor project, luminescence, HEK-TIYL cells | AID 1259422, 2018 | 640,000 compounds, 1.4% hits | inhibition, % at 9.12 µM | TEAD-Gal4/YAP UAS-luciferase luminescence; in the data active = inhibition above about 32%;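 also: 0% = median of test compound wells and 100% = reference inhibitor wells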
* = called active by the depositor.

SMILES	GPR151 activ	MITF inh	FBW7 activator	TEAD-YAP inh
c1ccc2cc(CN3CCOCC3)ccc2c1	1	-5	0	-17
NC(=O)c1c(NC(=O)c2ccc(S(=O)(=O)N3CCOCC3)cc2)sc2c1CCCC2	-1	7	0	7
Cc1cc(C(=O)CSc2nnc(N)s2)c(C)n1Cc1ccco1	-1	7	0	37*
COc1cc(C(=O)Nc2nnc(C)s2)c(Br)c(OC)c1OC	-2	-9	1	-1
Cc1ccc(NC(=O)c2sc3nc(N)c(C#N)cc3c2N)cc1F	1	15	22*	-41
CC(=O)N1CCc2cc(C(O)CN3CCN(c4ccccn4)CC3)ccc21 (stereo not drawn)	3	-6	0	-6
O=C(Nc1cccc(-c2nc3ccccc3s2)c1)c1cc([N+](=O)[O-])ccc1Cl	-1	13	0	36*
COc1cccc(Cc2nc3c(OC)cc(-c4cn[nH]c4)cc3c(=O)[nH]2)c1	1	-1	0	30
COc1cccc2cc(-c3cn4ccccc4n3)c(=O)oc12	-6	7	0	42*
CC(=O)Nc1ccc(C(=O)OCC(=O)Nc2cc(C)cc(C)c2)cc1	1	9	0	4
Cc1sc2nc(Cc3ccccc3)n(C3CCN(C(=O)c4ccco4)CC3)c(=O)c2c1C	1	6	0	-6
Cc1c(CN2CCC3(CC2)NC(=O)c2ccccc2O3)c(=O)n(C)c(=O)n1C	3	2	0	2
O=C(Nc1nc2ccccc2[nH]1)c1ccc(Cl)cc1Cl	-11	-10	0	84*
CNC(=O)c1cc2cc(Br)ccc2oc1=O	-1	0	0	-7
c1cc(-n2cnc3c(Nc4ccc5c(c4)OCO5)nc(NCCN4CCOCC4)nc32)cs1	-2	22	0	44*
Oc1ccc(Br)cc1/C=N/Nc1ncnc2nc[nH]c12	-2	75*	0	72*
O=C(Nc1ccc(O)c(-c2nc3ccccc3s2)c1)C1CC1	3	14	0	4
Cc1nc(/C=C/c2ccc(Cl)cc2)sc1C(=O)O	-11	-3	0	60*
COc1ccc(CN2CCN(S(=O)(=O)c3ccccc3[N+](=O)[O-])CC2)cc1	0	38	0	4
COc1cccc(Nc2cc(C)nc3ccc(Cl)cc23)c1	0	8	0	44*
COc1ccc(N2CC(c3nc4ccccc4n3CC(O)COc3ccc(C)c(C)c3)CC2=O)cc1 (stereo not drawn)	3	12	1	2
COc1ccc(CNc2c(C)c(C)nc3ncnn23)cc1	1	12	0	26
Nc1c(N=Nc2ccc(-c3ccc(N=Nc4cc(S(=O)(=O)O)c5ccccc5c4N)cc3)cc2)cc(S(=O)(=O)O)c2ccccc12	-4	23	-1	2
N#Cc1ccc(OCC(=O)OCc2ccc(Br)cc2)cc1	0	13	0	1
COc1ccc(CCNS(=O)(=O)c2ccc3[nH]c(=O)sc3c2)cc1OC	-1	6	0	-9
SMILES	GPR151 activ	MITF inh	FBW7 activator	TEAD-YAP inh
COc1cccc(/C=N/NC(=O)COc2ccc3c(C)cc(=O)oc3c2)c1OC	1	-9	0	2
COC(=O)c1ccc(C2Nc3ccc4ncccc4c3C3=C2C(=O)CCC3)cc1OC (stereo not drawn)	-1	6	1	59*
O=C(Cc1cc2ccccc2n1Cc1ccccc1)Nc1ccccc1	1	-5	0	-6
O=C1/C(=C\c2cccc([N+](=O)[O-])c2)N=C2CCCCCN12	-2	9	0	-6
COc1cc(OC)nc(CSc2ccc(NC(=O)CCl)cc2)n1	-1	8	0	36*
O=C(O)c1cc2c3c(c1)C1C=CCC1C(c1ccccc1)N3CC1CC=CC21 (stereo not drawn)	1	56*	0	13
CCN(CC)c1ccc2c(C)c(Cl)c(=O)oc2c1	-1	-26	5.8*	-5
O=C(O)C1C2CC=CC2c2cc(Oc3ccccc3)cc3c2N1CC1CC=CC31 (stereo not drawn)	0	0	2.3*	-2
COc1ccc(-c2cc(=O)c3cc(O)ccc3o2)cc1OC	-1	-1	0	-13
CSc1nsc(SC)c1NC(=O)OC1CCCC1	-1	11	0	7
COc1ccc(/C=N/NC(=O)c2cc3ccccc3cc2O)c(OC)c1	0	2	0	-21
Cc1ccsc1C(=O)NNC(=O)c1cc(C)n(-c2ccc(F)cc2)c1C	-2	-14	0	65*
CC1CCN(CCCN2C(=O)C3C(C(=O)Nc4ccc(Br)cc4)C4C=CC3(O4)C2C(=O)NC2CCCCC2)CC1 (stereo not drawn)	1	3	0	3
Cn1nc(CC(=O)Nc2c(F)cccc2F)c2ccccc2c1=O	0	13	0	41*
C=CS(=O)(=O)c1ccc(C(C)(C)C)cc1	3	19	0	68*
NC(=O)c1ccc(N2CCN(S(=O)(=O)c3ccc4ccccc4c3)CC2)c([N+](=O)[O-])c1	3	4	0	45*
Cc1cccc(-c2n[nH]c(=S)n2-c2ccccc2)c1	0	1	0	49*
COCCOC(=O)c1[nH]c2c(c1C)C(=O)CC(c1ccccc1)C2 (stereo not drawn)	0	3	0	49*
CC1=C(C(=O)OC(C)C)C(c2ccc(C)c(Br)c2)NC(=O)N1 (stereo not drawn)	1	-7	0	-12
O=C(CN1C(=O)COc2ccccc21)N(Cc1cccnc1)Cc1cccc(F)c1	0	-5	0	6
Cc1ccc(O)c(/C=N/NC(=O)c2ccccn2)c1	-4	57*	-1	-13
Cc1ccc(CC(=O)Nc2ccncc2)cc1	1	9	0	42*
CNS(=O)(=O)c1cccc(C(=O)OCC(=O)c2cc(C)n(CC3CCCO3)c2C)c1 (stereo not drawn)	0	-10	0	57*
COc1cc(Nc2nccn3c(-c4ccc(N(C)C)cc4)cnc23)cc(OC)c1OC	3	13	-1	55*
S=C(NCc1ccccc1)N/N=C/c1ccccn1	-1	52*	0	89*
SMILES	GPR151 activ	MITF inh	FBW7 activator	TEAD-YAP inh
COc1cccc(NC(=O)NCCCNc2nc3cc4c(cc3cc2C#N)OCO4)c1	0	-2	0	-4
CS(=O)(=O)Nc1cccc(-c2ccnc(Nc3ccccc3)n2)c1	0	9	0	68*
COCCCNCCOCCOc1ccc(Cl)cc1C(C)(C)C	-1	5	0	-1
CN(C)c1ccc(CN2CCN(Cc3ccc4c(c3)OCO4)CC2)cc1	-1	53*	0	-5
CCOC(=O)C1(N(CC)CC)Sc2cc(C)ccc2NC1=O (stereo not drawn)	-2	7	0	-1
CC1CCC(C(=O)NC(Cc2c[nH]c3ccccc23)C(=O)Nc2cccnc2)CC1 (stereo not drawn)	0	9	0	58*
O=S(=O)(NCc1ccncc1)c1ccc(Br)cc1Br	1	5	0	32*
O=[N+]([O-])c1cc(-c2nnc(-c3ccccc3)o2)ccc1NCC1CCCO1 (stereo not drawn)	0	-1	0	-10

Screening results as filed in PubChem BioAssay.
